# Assay results reported in PubChem BioAssay.
# Experiment: reversal of MRP1-mediated doxorubicin resistance, pilot screen, H69AR cells, doxorubicin co-treatment (AID 601)
# Conditions: H69AR cells + 2 uM doxorubicin, CellTiter-Glo, 72 h; measured here: viability with 2 uM doxorubicin; at 10 µM; stronger effect = lower value
row,Compound,viability
1,CCCCN=CC1=C(O)C(C(=O)OC)C(C)(C)CC1=O (stereo not given),86.9%
2,Cc1ccc(C)c(C(=O)CC2(O)C(=O)N(C)c3ccccc32)c1 (stereo not given),82.1%
3,CC(=O)C1=C(C)Nc2ncnn2C1c1cccc(OCc2ccccc2)c1 (stereo not given),94.2%
4,Cc1ccc(C(=O)CC2(O)C(=O)N(C)c3ccc(Br)cc32)c(C)c1 (stereo not given),91.9%
5,Fc1cccc(Nc2ncnc3c2cnn3-c2ccccc2)c1,69.5%
6,COc1ccc(NC(=O)NCCN2C(=O)C3C4C=CC(C4)C3C2=O)cc1 (stereo not given),97.5%
7,Cc1ccc(C)c(NC(=O)CSc2nnc(-c3ccccc3)o2)c1,80.1%
8,O=C(NCCCN1CCOCC1)c1cc(-c2ccc(O)cc2)on1,89%
9,CCOC(=O)c1ccc(NC(=O)Cn2cc3c(n2)CCC(C)C3)cc1 (stereo not given),99.5%
10,N#C/C(C(=O)N1CCOCC1)=C1/SC=C(c2ccccc2)N1c1ccccc1,91.3%
11,COc1ccc(C(=O)c2coc3ccc(O)c(CN4CCCCC4)c23)cc1,75.7%
12,CCn1c(C(=O)N2CCC(C(=O)N3CCN(c4ccccn4)CC3)CC2)cc2sccc21,54.2%
13,CCOC(=O)N1CCN(Cc2nc3c(c(=O)n(C)c(=O)n3C)n2Cc2ccccc2)CC1,78.7%
14,CN1CCN(C(=O)c2ccc(CS(=O)(=O)c3c(Cl)cccc3Cl)o2)CC1,85.8%
15,CN(C)CCCN1C(=O)c2oc3ccc(Cl)cc3c(=O)c2C1c1cccnc1 (stereo not given),79.9%
16,O=C(CSc1nnc2ccccn12)c1ccccc1,80.3%
17,Cc1ccccc1Cn1ccc(NC(=O)c2onc(C)c2Cl)n1,83.6%
18,CN(CCCNC(=O)c1cn(C)c2ccc(S(=O)(=O)N(C)C)cc2c1=O)c1ccccc1,70.6%
19,NC(=O)CN1C(=O)C(O)(CC(=O)c2ccccc2O)c2ccccc21 (stereo not given),97%
20,CC(C)CCN(C)C1CCN(S(=O)(=O)c2ccc(F)cc2)CC1,91.6%

row,Compound,viability
1,COc1ccc(C(C)N2CC34C=CC(O3)C(C(=O)OCC(C)C)C4C2=O)cc1 (stereo not given),81.9%
2,COc1ccc(Cl)cc1S(=O)(=O)N1CCN(c2ccc(F)cc2)CC1,87.4%
3,Cc1sc2nc(SCC(=O)NCCO)n(C)c(=O)c2c1C,94.7%
4,CC(=O)NCCc1nc2ccccc2[nH]1,94.7%
5,CCN1C(=O)c2cccc3c(NC(=O)c4ccc(S(=O)(=O)N(C)C)cc4)ccc1c23,69.8%
6,Cc1nc2ccccc2c2oc(C(=O)N3CCN(C(=O)c4ccco4)CC3)cc12,83.4%
7,c1ccc(Cn2nnc3c(N4CCCCCC4)ncnc32)cc1,83.8%
8,COC(=O)c1cn(C(=O)c2ccc(Br)o2)c2ccccc12,89.6%
9,CS(=O)(=O)Nc1ccccc1C(=O)O,96.3%
10,Cn1cccc1Cc1nnc(SCC(=O)NCC2CCCO2)n1-c1ccc(F)cc1 (stereo not given),90.9%
11,Cc1ccc(Cn2c(=O)c3ccccc3n3c(CCC(=O)O)nnc23)cc1,91.9%
12,COc1ccc(OCCSc2nc3ccccc3n2CC(=O)O)cc1,95.3%
13,CCCCSc1nc2c(cnn2-c2ccc(F)cc2)c(=O)[nH]1,84.9%
14,CCOc1ccc(NC(=O)C(C)Sc2nnc(C)n2C)cc1 (stereo not given),96.1%
15,CCOc1ccc2[nH]c(C)cc(=O)c2c1,89.6%
16,Cc1nc2ccccc2c2oc(C(=O)N3CCC(N4CCCCC4)CC3)cc12,78.1%
17,O=C(O)c1ccc2c(c1)C(=O)N(c1ccc(Cl)cn1)C2=O,88.2%
18,COc1cccc(-c2nc(CS(=O)(=O)CC(=O)NCc3ccc(Cl)cc3)c(C)o2)c1,77.8%
19,COc1ccc(C(NC(=O)c2ccco2)c2ccc(OC)c(OC)c2)cc1 (stereo not given),81.1%
20,CCOC(=O)N1CCC(NC(=O)CN2C(=O)CCSc3ccccc32)CC1,96.6%
